Experimental data reported in ChEMBL document CHEMBL2218924, “A broad activity screen in support of a chemogenomic map for kinase signalling research and drug discovery” (Biochem J, 2013).

Assays:
[1] = molecular target: Mitogen-activated protein kinase 10 (Homo sapiens) (UniProt P53779); details: at 10 µM
[2] = molecular target: Vascular endothelial growth factor receptor 2 (Homo sapiens) (UniProt P35968); details: at 1 µM
[3] = molecular target: Vascular endothelial growth factor receptor 2 (Homo sapiens) (UniProt P35968); details: at 10 µM
[4] = molecular target: LIM domain kinase 1 (Homo sapiens) (UniProt P53667); details: at 1 µM
[5] = molecular target: LIM domain kinase 1 (Homo sapiens) (UniProt P53667); details: at 10 µM
[6] = molecular target: T1, Serine/threonine-protein kinase STK11 (Homo sapiens) (UniProt Q15831); details: at 1 µM
T1 sequence (whole entry): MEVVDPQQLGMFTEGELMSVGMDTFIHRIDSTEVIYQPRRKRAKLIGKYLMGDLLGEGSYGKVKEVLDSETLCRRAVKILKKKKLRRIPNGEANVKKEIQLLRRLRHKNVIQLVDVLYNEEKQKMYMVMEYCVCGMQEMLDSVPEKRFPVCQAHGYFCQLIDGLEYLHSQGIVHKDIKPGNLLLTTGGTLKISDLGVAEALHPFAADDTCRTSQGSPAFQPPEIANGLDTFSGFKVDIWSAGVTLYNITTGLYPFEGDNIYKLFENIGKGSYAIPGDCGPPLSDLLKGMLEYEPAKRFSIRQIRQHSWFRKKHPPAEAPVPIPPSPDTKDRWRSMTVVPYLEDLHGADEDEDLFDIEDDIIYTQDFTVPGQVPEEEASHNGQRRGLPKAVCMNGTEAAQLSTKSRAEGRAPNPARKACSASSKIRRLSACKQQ

[7] = molecular target: T1, Serine/threonine-protein kinase STK11 (Homo sapiens); details: at 10 µM
[8] = molecular target: Serine/threonine-protein kinase 10 (Homo sapiens) (UniProt O94804); details: at 1 µM
[9] = molecular target: Serine/threonine-protein kinase 10 (Homo sapiens) (UniProt O94804); details: at 10 µM
[10] = molecular target: Tyrosine-protein kinase Lck (Homo sapiens) (UniProt P06239); details: at 1 µM
[11] = molecular target: Tyrosine-protein kinase Lck (Homo sapiens) (UniProt P06239); details: at 10 µM
[12] = molecular target: Tyrosine-protein kinase Lck (Homo sapiens) (UniProt P06239); details: at 1 µM; remark: listed apart in the source
[13] = molecular target: Tyrosine-protein kinase Lck (Homo sapiens) (UniProt P06239); details: at 10 µM; remark: listed apart in the source
[14] = molecular target: Tyrosine-protein kinase Lyn (Homo sapiens) (UniProt P07948); details: at 1 µM
[15] = molecular target: Tyrosine-protein kinase Lyn (Homo sapiens) (UniProt P07948); details: at 10 µM
[16] = molecular target: Mitogen-activated protein kinase 3 (Homo sapiens) (UniProt P27361); details: at 1 µM
[17] = molecular target: Mitogen-activated protein kinase 3 (Homo sapiens) (UniProt P27361); details: at 10 µM
[18] = molecular target: Mitogen-activated protein kinase 1 (Homo sapiens) (UniProt P28482); details: at 1 µM
[19] = molecular target: Mitogen-activated protein kinase 1 (Homo sapiens) (UniProt P28482); details: at 10 µM
[20] = molecular target: MAP kinase-activated protein kinase 2 (Homo sapiens) (UniProt P49137); details: at 1 µM
MAP kinase-activated protein kinase 2 (Homo sapiens), sequence (P49137 whole entry, looked up): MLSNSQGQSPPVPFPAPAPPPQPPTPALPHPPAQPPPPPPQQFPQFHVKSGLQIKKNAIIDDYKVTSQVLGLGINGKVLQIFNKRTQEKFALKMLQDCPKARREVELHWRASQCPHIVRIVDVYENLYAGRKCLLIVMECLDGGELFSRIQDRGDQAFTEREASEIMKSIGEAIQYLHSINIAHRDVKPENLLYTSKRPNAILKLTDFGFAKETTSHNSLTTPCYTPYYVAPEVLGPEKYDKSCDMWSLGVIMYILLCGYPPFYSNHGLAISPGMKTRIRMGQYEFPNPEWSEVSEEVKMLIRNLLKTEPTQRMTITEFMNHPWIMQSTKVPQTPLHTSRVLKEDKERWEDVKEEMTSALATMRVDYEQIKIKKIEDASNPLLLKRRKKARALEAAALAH

Mitogen-activated protein kinase 1 (Homo sapiens), sequence (P28482 whole entry): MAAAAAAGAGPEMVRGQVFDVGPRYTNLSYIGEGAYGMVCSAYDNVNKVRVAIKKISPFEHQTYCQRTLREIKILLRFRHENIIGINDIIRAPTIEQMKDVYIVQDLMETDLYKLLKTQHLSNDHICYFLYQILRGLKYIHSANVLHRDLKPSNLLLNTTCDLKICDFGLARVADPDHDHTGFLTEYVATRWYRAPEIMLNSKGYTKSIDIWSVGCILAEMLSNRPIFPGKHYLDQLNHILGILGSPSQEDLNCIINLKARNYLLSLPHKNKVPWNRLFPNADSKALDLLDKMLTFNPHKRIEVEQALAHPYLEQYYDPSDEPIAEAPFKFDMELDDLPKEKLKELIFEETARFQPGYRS
Mitogen-activated protein kinase 10 (Homo sapiens), sequence (P53779 whole entry): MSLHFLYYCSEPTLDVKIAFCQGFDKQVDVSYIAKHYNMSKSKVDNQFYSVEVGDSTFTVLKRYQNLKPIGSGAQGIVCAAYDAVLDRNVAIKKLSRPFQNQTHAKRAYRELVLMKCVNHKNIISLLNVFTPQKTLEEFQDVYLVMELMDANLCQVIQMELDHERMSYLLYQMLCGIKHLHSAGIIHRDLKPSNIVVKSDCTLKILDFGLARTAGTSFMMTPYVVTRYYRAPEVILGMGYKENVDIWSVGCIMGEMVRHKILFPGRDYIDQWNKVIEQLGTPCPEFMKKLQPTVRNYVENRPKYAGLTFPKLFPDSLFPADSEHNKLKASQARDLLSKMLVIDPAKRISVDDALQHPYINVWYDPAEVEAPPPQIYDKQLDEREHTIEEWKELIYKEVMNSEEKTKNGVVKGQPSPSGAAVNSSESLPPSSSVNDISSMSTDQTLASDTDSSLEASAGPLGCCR
Serine/threonine-protein kinase 10 (Homo sapiens), sequence (O94804 whole entry, looked up): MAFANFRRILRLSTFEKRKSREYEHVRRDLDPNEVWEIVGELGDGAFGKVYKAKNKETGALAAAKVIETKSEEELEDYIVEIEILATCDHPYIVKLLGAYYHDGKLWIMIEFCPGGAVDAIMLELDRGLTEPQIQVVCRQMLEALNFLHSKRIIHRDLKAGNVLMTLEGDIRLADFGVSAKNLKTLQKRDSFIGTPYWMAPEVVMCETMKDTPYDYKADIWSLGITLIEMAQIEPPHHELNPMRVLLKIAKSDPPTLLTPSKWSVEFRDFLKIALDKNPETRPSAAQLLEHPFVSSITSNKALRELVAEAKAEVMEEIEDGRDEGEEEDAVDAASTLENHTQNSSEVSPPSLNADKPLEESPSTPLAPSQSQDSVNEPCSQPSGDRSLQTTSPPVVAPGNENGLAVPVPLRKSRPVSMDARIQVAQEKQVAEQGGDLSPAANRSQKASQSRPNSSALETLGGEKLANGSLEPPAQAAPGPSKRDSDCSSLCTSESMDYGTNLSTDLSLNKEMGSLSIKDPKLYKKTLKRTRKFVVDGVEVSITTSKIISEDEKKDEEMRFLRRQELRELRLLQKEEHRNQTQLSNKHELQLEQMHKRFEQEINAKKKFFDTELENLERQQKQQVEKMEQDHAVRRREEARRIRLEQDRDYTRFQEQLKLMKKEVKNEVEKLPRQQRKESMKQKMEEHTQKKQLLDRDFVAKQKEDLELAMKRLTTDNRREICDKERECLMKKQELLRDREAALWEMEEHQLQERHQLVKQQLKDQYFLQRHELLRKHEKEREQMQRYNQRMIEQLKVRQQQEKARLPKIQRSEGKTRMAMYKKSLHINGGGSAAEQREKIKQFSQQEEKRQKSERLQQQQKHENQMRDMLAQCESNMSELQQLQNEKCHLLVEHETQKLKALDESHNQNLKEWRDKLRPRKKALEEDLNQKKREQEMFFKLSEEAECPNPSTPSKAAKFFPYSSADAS
Tyrosine-protein kinase Lck (Homo sapiens), sequence (P06239 2-509 limits assumed): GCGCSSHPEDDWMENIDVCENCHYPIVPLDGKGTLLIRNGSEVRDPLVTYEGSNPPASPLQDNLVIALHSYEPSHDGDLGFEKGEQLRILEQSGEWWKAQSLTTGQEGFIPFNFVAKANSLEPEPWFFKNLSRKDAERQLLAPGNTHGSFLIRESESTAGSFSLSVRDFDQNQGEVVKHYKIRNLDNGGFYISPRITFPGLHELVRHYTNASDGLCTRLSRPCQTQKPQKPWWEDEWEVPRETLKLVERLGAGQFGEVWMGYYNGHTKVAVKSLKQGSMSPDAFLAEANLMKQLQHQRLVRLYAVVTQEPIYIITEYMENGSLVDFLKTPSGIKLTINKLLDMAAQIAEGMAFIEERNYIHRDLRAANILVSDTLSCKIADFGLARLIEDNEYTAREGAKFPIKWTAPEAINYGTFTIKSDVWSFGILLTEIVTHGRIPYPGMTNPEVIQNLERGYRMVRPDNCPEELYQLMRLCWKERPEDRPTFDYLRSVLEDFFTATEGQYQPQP
Vascular endothelial growth factor receptor 2 (Homo sapiens), sequence (P35968 whole entry, the tested form may be a part): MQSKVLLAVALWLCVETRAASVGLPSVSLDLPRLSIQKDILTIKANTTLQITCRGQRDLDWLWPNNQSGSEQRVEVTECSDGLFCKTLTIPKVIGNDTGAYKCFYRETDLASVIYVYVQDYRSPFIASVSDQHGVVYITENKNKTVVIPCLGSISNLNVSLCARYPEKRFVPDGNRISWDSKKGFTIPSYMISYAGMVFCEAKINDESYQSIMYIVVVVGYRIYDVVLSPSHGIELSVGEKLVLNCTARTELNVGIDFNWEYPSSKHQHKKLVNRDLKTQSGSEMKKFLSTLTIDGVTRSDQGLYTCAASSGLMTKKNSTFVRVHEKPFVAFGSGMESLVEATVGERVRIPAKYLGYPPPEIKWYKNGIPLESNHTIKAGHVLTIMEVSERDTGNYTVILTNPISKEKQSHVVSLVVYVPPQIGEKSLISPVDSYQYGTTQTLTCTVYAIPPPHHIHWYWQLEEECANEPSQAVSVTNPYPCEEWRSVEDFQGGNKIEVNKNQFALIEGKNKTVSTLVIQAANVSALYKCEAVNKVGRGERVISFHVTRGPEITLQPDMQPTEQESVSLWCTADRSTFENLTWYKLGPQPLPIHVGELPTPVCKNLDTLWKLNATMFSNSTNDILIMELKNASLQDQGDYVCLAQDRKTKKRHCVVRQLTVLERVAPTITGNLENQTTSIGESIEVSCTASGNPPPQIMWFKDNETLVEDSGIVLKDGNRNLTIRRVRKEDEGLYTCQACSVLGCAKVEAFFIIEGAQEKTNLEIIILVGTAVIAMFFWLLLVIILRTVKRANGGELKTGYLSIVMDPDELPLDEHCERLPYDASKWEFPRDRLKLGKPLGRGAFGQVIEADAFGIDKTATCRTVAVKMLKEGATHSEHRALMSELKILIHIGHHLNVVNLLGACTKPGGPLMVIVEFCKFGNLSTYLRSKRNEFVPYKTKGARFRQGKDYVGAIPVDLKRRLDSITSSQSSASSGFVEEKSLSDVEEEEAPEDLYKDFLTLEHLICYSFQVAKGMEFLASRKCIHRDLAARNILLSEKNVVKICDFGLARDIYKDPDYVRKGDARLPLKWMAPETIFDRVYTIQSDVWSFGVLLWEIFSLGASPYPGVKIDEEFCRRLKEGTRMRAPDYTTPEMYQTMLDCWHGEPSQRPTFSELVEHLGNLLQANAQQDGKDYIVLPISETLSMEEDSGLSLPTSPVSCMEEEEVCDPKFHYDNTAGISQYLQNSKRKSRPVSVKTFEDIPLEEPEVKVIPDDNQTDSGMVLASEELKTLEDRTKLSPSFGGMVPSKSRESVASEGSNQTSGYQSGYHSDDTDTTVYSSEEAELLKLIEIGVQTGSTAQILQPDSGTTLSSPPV
Tyrosine-protein kinase Lyn (Homo sapiens), sequence (P07948 2-512 limits assumed): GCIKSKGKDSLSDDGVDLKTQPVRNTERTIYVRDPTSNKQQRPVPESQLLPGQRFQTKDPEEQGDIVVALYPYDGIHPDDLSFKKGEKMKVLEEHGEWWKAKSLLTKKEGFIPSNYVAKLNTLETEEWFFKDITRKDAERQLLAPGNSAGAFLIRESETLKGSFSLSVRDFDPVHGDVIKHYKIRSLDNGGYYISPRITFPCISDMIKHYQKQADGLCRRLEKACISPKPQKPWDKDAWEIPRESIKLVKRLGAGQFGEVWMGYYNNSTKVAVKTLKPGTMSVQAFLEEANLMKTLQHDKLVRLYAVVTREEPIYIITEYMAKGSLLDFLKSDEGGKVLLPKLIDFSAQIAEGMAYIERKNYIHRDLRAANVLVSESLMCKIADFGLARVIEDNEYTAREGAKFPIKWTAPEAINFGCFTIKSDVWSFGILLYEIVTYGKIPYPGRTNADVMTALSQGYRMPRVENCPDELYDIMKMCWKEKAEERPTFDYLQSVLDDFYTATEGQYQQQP
Mitogen-activated protein kinase 3 (Homo sapiens), sequence (P27361 whole entry): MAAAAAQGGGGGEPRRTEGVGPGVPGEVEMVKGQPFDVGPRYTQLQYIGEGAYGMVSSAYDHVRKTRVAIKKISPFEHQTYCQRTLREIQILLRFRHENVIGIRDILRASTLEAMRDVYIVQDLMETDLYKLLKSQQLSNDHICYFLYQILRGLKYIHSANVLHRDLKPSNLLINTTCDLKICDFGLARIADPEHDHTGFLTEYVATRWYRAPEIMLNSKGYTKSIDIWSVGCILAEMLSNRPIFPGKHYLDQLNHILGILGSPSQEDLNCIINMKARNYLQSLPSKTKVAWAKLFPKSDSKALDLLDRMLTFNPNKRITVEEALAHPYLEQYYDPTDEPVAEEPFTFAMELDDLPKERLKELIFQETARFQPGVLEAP

Row | SMILES | residual activity [1] | residual activity [2] | residual activity [3] | residual activity [4] | residual activity [5] | residual activity [6] | residual activity [7] | residual activity [8] | residual activity [9] | residual activity [10] | residual activity [11] | residual activity [12] | residual activity [13] | residual activity [14] | residual activity [15] | residual activity [16] | residual activity [17] | residual activity [18] | residual activity [19] | residual activity [20]
1 | COc1cc2nccc(Oc3ccc(NC(=S)NC(=O)c4ccccc4C)cc3)c2cc1OC | 79% | 4% | 3% | 60% | 28% | 98% | 90% | 6% | 7% | 1% | -1% | 0% | 0% | 0% | 0% | 83% | 82% | 93% | 87% | 73%
2 | O=c1cc(N2CCNCC2)oc2c(-c3ccccc3)cccc12 | 89% | 100% | 89% | 92% | 86% | 97% | 92% | 95% | 89% | – | 85% | 92% | 88% | – | 71% | 86% | 87% | 101% | – | 94%
3 | O=C1NC(=O)C(c2c[nH]c3ccccc23)=C1c1c[nH]c2ccccc12 | -3% | 16% | 2% | – | 50% | 100% | 97% | 39% | 15% | 78% | 37% | – | 41% | 82% | 32% | – | 61% | – | – | 98%
4 | O=C1NC(=O)C(c2cn(CCCO)c3ncccc23)=C1c1cnccn1 | 86% | 64% | 63% | – | 80% | 85% | 75% | 94% | 80% | – | – | – | – | 78% | 70% | – | – | – | – | 93%
5 | NCCNc1ncc(C(N)=O)c(Nc2cccc(C(F)(F)F)c2)n1 | 46% | 101% | 78% | 102% | 50% | 74% | 20% | – | – | 80% | 37% | 82% | 29% | 27% | 3% | 72% | 40% | – | 43% | –
6 | Nc1ncnc2c1cnn2-c1ccccc1 | 70% | 102% | 83% | 99% | 67% | 96% | 98% | 98% | 85% | – | – | – | – | 95% | 82% | 82% | 80% | – | 95% | 92%
7 | O=C1Nc2ccc(Cl)cc2/C1=C/c1cc(Cl)c(O)c(Cl)c1 | 32% | 13% | 1% | 88% | 42% | 91% | 86% | 67% | 47% | 95% | 53% | 74% | 51% | 81% | 23% | 76% | 70% | – | – | 67%
8 | CCCCc1c(-c2ccc(O)cc2)[nH]c2nccnc12 | 23% | 77% | 42% | 64% | 53% | – | 73% | 80% | 90% | 48% | 50% | 63% | 59% | – | – | 96% | 73% | – | – | 98%
9 | O=C(O)/C=C/c1cc(Br)c(Br)c(Br)c1Br | 46% | 99% | 81% | 105% | 71% | 93% | 38% | 94% | 58% | 77% | 95% | – | 80% | 70% | 63% | 106% | 104% | – | – | 93%
10 | O=C(c1cc2cc(O)ccc2[nH]1)c1cc2cc(O)ccc2[nH]1 | 33% | 18% | 3% | 74% | 41% | 100% | – | 55% | 20% | 16% | 2% | 22% | 7% | 6% | -1% | 82% | 64% | – | – | 64%
11 | COc1cc2ncnc(Nc3cccc(Cl)c3)c2cc1OC | 50% | 60% | 16% | 111% | 41% | 100% | 101% | 24% | 8% | 52% | 12% | 49% | 15% | 10% | 1% | – | 65% | 101% | 80% | 108%
12 | NC(=O)Nc1sc(-c2ccc(F)cc2)cc1C(N)=O | 33% | 41% | 6% | 46% | 7% | 92% | 73% | – | – | – | – | – | – | 16% | 1% | 80% | – | 108% | 67% | 92%
13 | O=c1cc(N2CCOCC2)oc2c1ccc1ccccc12 | 70% | 103% | 87% | 108% | 92% | 102% | 93% | 98% | 91% | – | 101% | 89% | 88% | 103% | 90% | 101% | 80% | 103% | 106% | 100%
14 | Nc1ncnc2[nH]nc(Nc3ccc(F)cc3)c12 | 92% | 97% | 54% | 90% | 58% | 102% | – | 53% | 7% | 49% | 14% | 31% | 19% | 19% | 3% | 90% | 43% | 101% | 67% | 75%
15 | CCCC(=O)Oc1ccc2[nH]c(C(=O)c3cc4ccccc4[nH]3)cc2c1 | 69% | 94% | 70% | 98% | 80% | 98% | 96% | 85% | 96% | 89% | 73% | 80% | 76% | 61% | 31% | 77% | 80% | 100% | 104% | 75%
16 | O=C(NC(NC(=S)Nc1ccc(F)c([N+](=O)[O-])c1)C(Cl)(Cl)Cl)C(c1ccccc1)c1ccccc1 (stereo not given) | 79% | 104% | 102% | 90% | 75% | 98% | 103% | – | – | 95% | 55% | 86% | 74% | 89% | 66% | 82% | 82% | – | – | 90%
17 | CN(C)S(=O)(=O)c1ccc2c(c1)/C(=C/c1cc3c([nH]1)CCCC3)C(=O)N2 | 81% | 51% | 40% | 90% | 77% | 99% | 96% | 63% | 78% | – | – | – | – | 3% | 0% | – | 88% | – | – | 81%
18 | COc1cc2c(cc1OC)-c1n[nH]c(Nc3cccc(F)c3)c1C2 | 33% | 75% | 25% | 13% | 2% | – | – | 59% | 37% | – | – | – | – | 6% | 6% | – | 76% | 103% | 103% | 75%
19 | O=C(CCCc1ccc(-c2ccccc2F)cc1)Nc1ccc(O)cc1 | 94% | 110% | 108% | 96% | 85% | 100% | 97% | 112% | 94% | 99% | 58% | 99% | 88% | 97% | 85% | 100% | 88% | 106% | 92% | 95%
20 | CC(C)(C)c1nc2c3ccc(F)cc3c3c(=O)[nH]ccc3c2[nH]1 | -7% | 65% | 24% | 98% | 63% | – | – | 72% | 32% | – | – | – | – | 65% | 20% | 47% | 64% | – | – | 79%
21 | CC(C)(C)n1nc(Cc2cccc3ccccc23)c2c(N)ncnc21 | -1% | 69% | 14% | 101% | 69% | 91% | 61% | 80% | 41% | 36% | 6% | 44% | 12% | 10% | 1% | 78% | 51% | 81% | 41% | –
22 | c1ccc(-c2cnc(Nc3ccc(OCCN4CCCC4)cc3)s2)cc1 | 36% | 10% | 4% | 64% | 16% | 108% | 103% | 75% | 55% | 58% | 19% | 36% | 5% | 29% | 4% | – | – | – | – | –
23 | CCN(CC)CCNC(=O)c1c(C)[nH]c(/C=C2\C(=O)Nc3ccc(Cl)cc32)c1C | 75% | 2% | 1% | 99% | 44% | – | – | 15% | 5% | 12% | 2% | 6% | -1% | 2% | 3% | – | 115% | – | – | –
24 | COc1ccc2c(c1)c(C1=C(c3c[nH]c4ccccc34)C(=O)NC1=O)cn2CCCN(C)C | 37% | 28% | 3% | 99% | 65% | 101% | 99% | 54% | 22% | – | 25% | 65% | 27% | 63% | 13% | 104% | 82% | 114% | – | –
